The campaign covered roughly 39,000 compounds. About 3,300 (8.5%) were called active. Only a selection was taken, and actives are over-represented in it overall.
These compounds were tested on HepG2 (assay: cytotoxicity call (relative viability < 0.9)). Conditions: 10 µM.

Row | Compound | cytotoxicity call
1 | C[C@@H]1CCCCO[C@@H](CN(C)S(=O)(=O)c2ccc(Cl)cc2)[C@H](C)CN([C@@H](C)CO)C(=O)c2cc(NC(=O)CCC(F)(F)F)ccc2O1 | active
2 | C[C@@H]1CN([C@@H](C)CO)C(=O)c2cccc(NC(=O)c3cnccn3)c2O[C@@H]1CN(C)C(=O)Nc1ccccc1 | inactive
3 | C[C@H](CO)N1C[C@H](C)[C@H](CN(C)S(=O)(=O)c2cn(C)cn2)Oc2ccc(NC(=O)Nc3ccccc3)cc2CC1=O | active
4 | CCCCCCCCCCCCCCCCCCCCCCO | active
5 | C[C@@H]1CN([C@@H](C)CO)C(=O)c2cccc(NC(=O)Nc3ccc4c(c3)OCO4)c2O[C@@H]1CN(C)Cc1ccc(Cl)c(Cl)c1 | inactive
6 | C[C@@H]1CCCCO[C@@H](CN(C)CC2CC2)[C@H](C)CN([C@@H](C)CO)C(=O)c2cc(NS(=O)(=O)c3ccc(Cl)cc3)ccc2O1 | inactive
7 | COc1ccc(S(=O)(=O)N[C@@H]2C=C[C@@H](CC(=O)N3CCC(Cc4ccccc4)CC3)O[C@H]2CO)cc1 | inactive
8 | C[C@@H]1CCCCO[C@@H](CN(C)C(=O)Nc2ccccc2)[C@H](C)CN([C@@H](C)CO)C(=O)c2cc(NC(=O)Nc3ccccc3)ccc2O1 | inactive
9 | COc1ccc(S(=O)(=O)N(C)C[C@H]2OCCCC[C@@H](C)Oc3ccc(NC(=O)Nc4ccc(C(F)(F)F)cc4)cc3C(=O)N([C@H](C)CO)C[C@H]2C)cc1 | active
10 | C[C@@H]1CN([C@@H](C)CO)C(=O)c2cc(NS(=O)(=O)c3cn(C)cn3)ccc2O[C@@H](C)CCCCO[C@@H]1CN(C)C | inactive
11 | C[C@H](c1cccnc1)N(C(=O)Nc1ccccc1)C1CCCCC1 | active
12 | Cc1ccc(S(=O)(=O)N(C)C[C@H]2OCCCC[C@H](C)Oc3ccc(NC(=O)Cc4ccccc4)cc3C(=O)N([C@H](C)CO)C[C@H]2C)cc1 | inactive
13 | Cn1cnc(CN)c1 | inactive
14 | COC(=O)[C@@H](O)c1ccccc1 | inactive
15 | C[C@H](CO)N1C[C@H](C)[C@H](CN(C)Cc2ccncc2)Oc2c(NS(=O)(=O)c3cccs3)cccc2C1=O | inactive
16 | CNC(=O)C[C@@H]1CC[C@@H]2[C@H](COC[C@@H](O)CN2C(=O)c2ccc3c(c2)OCO3)O1 | inactive
17 | C[C@H](CO)N1C[C@H](C)[C@@H](CN(C)C(=O)Nc2ccccc2)Oc2c(NS(=O)(=O)c3cn(C)cn3)cccc2C1=O | inactive
18 | Cc1ccc(S(=O)(=O)Nc2ccc3c(c2)C(=O)N([C@H](C)CO)C[C@@H](C)[C@H](CN(C)C(=O)Nc2ccc(F)cc2)OCCCC[C@H](C)O3)cc1 | active
19 | C[C@H]1CCCCO[C@@H](CN(C)C(=O)Nc2ccc(C(F)(F)F)cc2)[C@@H](C)CN([C@@H](C)CO)C(=O)c2cc(NC(=O)c3ccccc3)ccc2O1 | inactive
20 | CC1=NCCN1 | inactive
21 | Cc1noc(C)c1NC(=O)Nc1ccc2c(c1)C(=O)N([C@@H](C)CO)C[C@H](C)[C@@H](CN(C)Cc1ccncc1)OCCCC[C@H](C)O2 | inactive
22 | O=c1[nH]c2ccc(F)cc2nc1O | inactive
23 | C#CCN1C(=O)N(C(=O)c2ccccc2)[C@@]2(COCc3ccc(OC)cc3)Oc3ccccc3[C@@H]1[C@H]2CO[Si](C)(C)C(C)(C)C | inactive

Row | Compound | cytotoxicity call
24 | Clc1ccc(C2=Nc3cccc4cccc(c34)N2)cc1 | inactive
25 | O=C(CCCCCNC(=O)OCc1ccc(CO[C@@H]2C[C@H](c3csc4ccccc34)C=C(C(=O)N3CCN(Cc4ccccc4)CC3)O2)cc1)NO | inactive
26 | C[C@@H]1CN([C@@H](C)CO)C(=O)Cc2cc(NC(=O)Nc3ccc4c(c3)OCO4)ccc2O[C@@H]1CN(C)Cc1ccc(C(F)(F)F)cc1 | inactive
27 | O=C(C[C@H]1CC[C@H]2[C@@H](COC[C@@H](O)CN2S(=O)(=O)c2cccc(Cl)c2)O1)NCc1ccc2c(c1)OCO2 | inactive
28 | C[C@H]1CN([C@@H](C)CO)C(=O)c2cccc(NS(=O)(=O)c3cn(C)cn3)c2O[C@@H]1CN(C)CC1CC1 | inactive
29 | NC1(Cc2ccc(Cl)cc2)CCN(c2ncnc3[nH]ccc23)CC1 | active
30 | C[C@@H]1CN([C@@H](C)CO)S(=O)(=O)c2ccc(Br)cc2O[C@H]1CN(C)C(=O)c1ccccc1 | inactive
31 | CC(C)N1C[C@H](C)[C@@H](CN(C)Cc2ccc(Oc3ccccc3)cc2)Oc2c(NC(=O)c3cccnc3)cccc2C1=O | inactive
32 | C[C@@H]1CN([C@H](C)CO)S(=O)(=O)c2ccc(C#Cc3ccc(F)cc3)cc2O[C@@H]1CN(C)S(C)(=O)=O | inactive
33 | CC(C)NC(=O)Nc1cccc2c1O[C@@H](CN(C)C(=O)Nc1ccc3c(c1)OCO3)[C@@H](C)CN([C@H](C)CO)C2=O | inactive
34 | C[C@@H]1CN([C@H](C)CO)C(=O)c2c(c3ccccc3n2C)-c2ccccc2CO[C@H]1CN(C)S(=O)(=O)c1ccc(Cl)cc1 | inactive
35 | OC[C@H]1CC[C@@H]2O[C@H](CCc3ccc(C#CCc4ccccc4)cc3)[C@H](n3cc(-c4ccccc4)nn3)C[C@@H]2O1 | inactive
36 | Cc1noc(C)c1S(=O)(=O)Nc1ccc2c(c1)CC(=O)N([C@H](C)CO)C[C@@H](C)[C@@H](CN(C)Cc1ccc3c(c1)OCO3)O2 | active
37 | C[C@H]1CN([C@@H](C)CO)C(=O)c2cc(C#CC3(O)CCCC3)cnc2O[C@@H]1CN(C)C(=O)Cc1ccccc1 | inactive
38 | CC(C)(C)[S@@](=O)N1Cc2cc(C(=O)NCc3ccc4c(c3)OCO4)nc(-c3cccc(-c4ccccc4)c3)c2[C@H]1CCO | inactive
39 | C[C@@H]1CCCCO[C@@H](CN(C)C(=O)Nc2cccc3ccccc23)[C@H](C)CN([C@H](C)CO)C(=O)c2cc(NC(=O)CCC(F)(F)F)ccc2O1 | inactive
40 | C[C@@H]1CN([C@@H](C)CO)C(=O)c2cc(NC(=O)Cn3cnnn3)ccc2O[C@@H]1CN(C)Cc1ccc(Oc2ccccc2)cc1 | inactive
41 | C[C@@H]1CN([C@@H](C)CO)C(=O)c2cc(NC(=O)C3CCCCC3)ccc2O[C@H]1CN(C)Cc1ccc(-c2ccccc2)cc1 | inactive
42 | COc1ccc(CN(C)C[C@H]2OCCCC[C@@H](C)Oc3ccc(NS(=O)(=O)c4ccc(C)cc4)cc3C(=O)N([C@@H](C)CO)C[C@@H]2C)cc1 | inactive
43 | C[C@H](CO)N1C[C@H](C)[C@H](CN(C)Cc2ccc(-c3ccccc3)cc2)Oc2c(NS(=O)(=O)c3ccc(F)cc3)cccc2C1=O | active
44 | C[C@@H]1CN([C@@H](C)CO)C(=O)c2cc(NS(=O)(=O)c3ccc(F)cc3)ccc2O[C@@H](C)CCCCO[C@H]1CN(C)Cc1ccc2c(c1)OCO2 | inactive
45 | COc1ccc(C(=O)Nc2ccc3c(c2)C(=O)N(C)[C@H]2CC[C@H](CC(=O)NCC4CC4)O[C@@H]2CO3)cc1 | inactive
46 | C[C@@H]1CCCCO[C@@H](CN(C)S(=O)(=O)c2cccs2)[C@H](C)CN([C@H](C)CO)C(=O)c2cc(NS(=O)(=O)c3cn(C)cn3)ccc2O1 | inactive

Row | Compound | cytotoxicity call
47 | C[C@H](CO)N1C[C@H](C)[C@@H](CN(C)S(C)(=O)=O)Oc2ccc(NC(=O)Cn3cnnn3)cc2C1=O | inactive
48 | Cn1c(=O)c(C(=O)NCCO)c(O)c2ccccc21 | inactive
49 | C[C@@H]1CCCCO[C@H](CN(C)Cc2ccc(Cl)c(Cl)c2)[C@@H](C)CN([C@@H](C)CO)C(=O)c2cc(NC(=O)Nc3ccc4c(c3)OCO4)ccc2O1 | inactive
50 | C[C@@H]1CN([C@@H](C)CO)C(=O)CCCn2nncc2CO[C@H]1CN(C)S(=O)(=O)c1ccc(-c2ccccc2)cc1 | inactive
51 | C[C@H]1CN([C@@H](C)CO)C(=O)c2cc(NC(=O)Nc3ccc(F)cc3)ccc2O[C@@H]1CN(C)Cc1ccc(C(F)(F)F)cc1 | inactive
52 | CCOC(=O)c1c(CN2CCN(Cc3ccccc3)CC2)n(-c2ccccc2)c2cc(Br)c(O)cc12 | inactive
53 | COc1ccc(S(=O)(=O)Nc2ccc3c(c2)CC(=O)N([C@@H](C)CO)C[C@@H](C)[C@H](CN(C)Cc2ccc(C(=O)O)cc2)O3)cc1 | inactive
54 | COc1ccc(CN(C)C[C@@H]2OCCCC[C@H](C)Oc3ccc(NS(=O)(=O)c4ccc(Cl)cc4)cc3C(=O)N([C@H](C)CO)C[C@@H]2C)cc1 | active
55 | O=C(N[C@@H](c1ccccc1)c1ccc2ccccc2n1)C1CCN(Cc2cccc(C(F)(F)F)c2)CC1 | inactive
56 | O=C(CCCCCCC(=O)Nc1ccc([C@@H]2O[C@H](CSc3ccncc3)C[C@H](c3ccccc3)O2)cc1)NO | inactive
57 | C[C@H](CO)N1C[C@H](C)[C@H](CN(C)Cc2ccc(C(F)(F)F)cc2)Oc2ccc(NC(=O)Nc3ccccc3)cc2CC1=O | inactive
58 | C[C@@H]1CN([C@@H](C)CO)C(=O)Cc2cc(NS(=O)(=O)c3cn(C)cn3)ccc2O[C@H]1CN(C)C(=O)Nc1ccc(F)cc1 | inactive
59 | C[C@@H]1COC(=O)[C@@H](Cc2ccc(F)cc2)CCC=CC[C@@H](CC(=O)N[C@H](CO)Cc2ccccc2)C(=O)N1 | inactive
60 | O=C(C[C@@H]1C=C[C@@H](NC(=O)CN2CCOCC2)[C@H](CO)O1)NCCc1ccccc1 | inactive
61 | CON=C(C(=O)NC1C(=O)N2C(C(=O)O)=C(CSC(=O)c3ccco3)CSC12)c1csc(N)n1.Cl (centres undefined) | inactive
62 | C[C@H](CO)N1C[C@H](C)[C@H](CN(C)Cc2ccc(C(=O)Nc3ccccc3N)cc2)Oc2c(NC(=O)Nc3ccccc3)cccc2C1=O | inactive
63 | C[C@@H]1CN([C@H](C)CO)C(=O)Cc2cc(NS(=O)(=O)c3ccccc3)ccc2O[C@@H]1CN(C)Cc1ccc(-c2ccccc2)cc1 | inactive
64 | CN(C)CCCNC(=O)C[C@@H]1CC[C@H]2[C@@H](COC[C@@H](O)CN2C(=O)c2cc(Cl)cc(Cl)c2)O1 | inactive
65 | COc1ccc(S(=O)(=O)N[C@H]2C=C[C@@H](CC(=O)NCCc3ccncc3)O[C@@H]2CO)cc1 | inactive
66 | COc1ccc(S(=O)(=O)N(C)C[C@@H]2OCCCC[C@H](C)Oc3ccc(NC(=O)Nc4ccc(C(F)(F)F)cc4)cc3C(=O)N([C@H](C)CO)C[C@H]2C)cc1 | inactive
67 | C[C@@H]1CN([C@H](C)CO)C(=O)c2cccc(NS(=O)(=O)c3ccc(F)cc3)c2O[C@@H]1CN(C)S(C)(=O)=O | inactive
68 | COc1ccc(NC(=O)N(C)C[C@@H]2Oc3ccc(NS(C)(=O)=O)cc3CC(=O)N([C@@H](C)CO)C[C@@H]2C)cc1 | inactive
69 | C[C@@H]1CN([C@H](C)CO)C(=O)c2cc(NC(=O)Nc3ccc(F)cc3)ccc2O[C@@H](C)CCCCO[C@H]1CN(C)C(=O)NC1CCCCC1 | inactive
